Reference: PubChem BioAssay (EPA / NIEHS)
Records with an inconclusive call do not appear. The source made the active and inactive calls. Rule for the calls, unless noted: active = hit-call score of the fitted dose curve at least 0.9, where 1 is the maximum; inconclusive = response in the unintended direction; inactive = score below 0.9.

What was measured:
[1] = molecular target: human Peroxisome Proliferator-activated Receptor alpha (PPARa), PPARA (gene 5465) (UniProt Q07869); assay: ATG_PPARa_TRANS: Attagene TRANS-FACTORIAL HepG2 Assay for human Peroxisome Proliferator-activated Receptor alpha (PPARa) (AID 2283001);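 for AC50: potency for gain of reporter signal over DMSO so agonist or activator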
Sequence of human Peroxisome Proliferator-activated Receptor alpha (PPARa), PPARA (gene 5465) (Q07869 whole entry, looked up, the tested form may be a part): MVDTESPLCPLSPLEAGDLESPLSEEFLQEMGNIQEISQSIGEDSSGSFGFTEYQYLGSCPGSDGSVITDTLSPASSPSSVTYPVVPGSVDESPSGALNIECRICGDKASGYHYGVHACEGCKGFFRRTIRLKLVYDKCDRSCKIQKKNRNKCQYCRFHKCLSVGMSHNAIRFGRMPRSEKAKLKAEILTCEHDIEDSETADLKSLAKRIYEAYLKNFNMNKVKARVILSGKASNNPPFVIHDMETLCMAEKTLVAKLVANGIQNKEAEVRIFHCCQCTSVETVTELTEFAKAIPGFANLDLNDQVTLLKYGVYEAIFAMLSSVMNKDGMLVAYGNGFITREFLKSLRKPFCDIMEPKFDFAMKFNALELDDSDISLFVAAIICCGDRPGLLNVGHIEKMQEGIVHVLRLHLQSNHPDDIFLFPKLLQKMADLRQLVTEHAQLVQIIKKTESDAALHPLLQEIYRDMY
Method in brief: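 Read-out is fluorescence of reporter cDNA fragments resolved by capillary electrophoresis after RT-PCR. Human HepG2 liver cells carried transfected PPARa-Gal4 chimera and GAL4-UAS reporter units, treated 24 h; activity scored as increase over DMSO.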

[2] = molecular target: human Retinoic Acid Receptor beta (RARb), RARB (gene 5915) (UniProt P10826); assay: ATG_RARb_TRANS: Attagene TRANS-FACTORIAL HepG2 Assay for human Retinoic Acid Receptor beta (AID 2283004)
Sequence of human Retinoic Acid Receptor beta (RARb), RARB (gene 5915) (P10826 whole entry, looked up): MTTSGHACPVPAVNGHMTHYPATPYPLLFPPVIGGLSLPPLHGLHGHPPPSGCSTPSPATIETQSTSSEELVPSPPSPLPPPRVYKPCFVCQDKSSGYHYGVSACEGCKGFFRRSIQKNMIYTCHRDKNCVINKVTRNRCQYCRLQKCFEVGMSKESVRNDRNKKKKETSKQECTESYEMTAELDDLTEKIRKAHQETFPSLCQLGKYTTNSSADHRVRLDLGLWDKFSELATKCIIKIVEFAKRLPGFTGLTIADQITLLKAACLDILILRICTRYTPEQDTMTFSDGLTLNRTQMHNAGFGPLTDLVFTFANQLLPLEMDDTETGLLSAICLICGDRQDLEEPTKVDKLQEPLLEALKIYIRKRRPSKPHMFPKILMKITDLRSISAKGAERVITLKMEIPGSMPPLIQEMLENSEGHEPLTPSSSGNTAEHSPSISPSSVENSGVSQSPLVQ
Method in brief: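 Transient transfection of HepG2 with multiple reporter units → chemical dosing, 24 h → total RNA isolation → RT with oligo(dT) → reporter-specific PCR, 6-FAM primer extension, HpaI digest → capillary electrophoresis. Positive direction vs DMSO control.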

[3] = molecular target: Retinoic acid receptor alpha (Homo sapiens) (UniProt P10276); assay: ATG_RARa_TRANS: Attagene TRANS-FACTORIAL HepG2 Assay for human Retinoic Acid Receptor alpha (RARa) (AID 2283005)
Sequence of Retinoic acid receptor alpha (Homo sapiens) (P10276 whole entry, looked up, the tested form may be a part): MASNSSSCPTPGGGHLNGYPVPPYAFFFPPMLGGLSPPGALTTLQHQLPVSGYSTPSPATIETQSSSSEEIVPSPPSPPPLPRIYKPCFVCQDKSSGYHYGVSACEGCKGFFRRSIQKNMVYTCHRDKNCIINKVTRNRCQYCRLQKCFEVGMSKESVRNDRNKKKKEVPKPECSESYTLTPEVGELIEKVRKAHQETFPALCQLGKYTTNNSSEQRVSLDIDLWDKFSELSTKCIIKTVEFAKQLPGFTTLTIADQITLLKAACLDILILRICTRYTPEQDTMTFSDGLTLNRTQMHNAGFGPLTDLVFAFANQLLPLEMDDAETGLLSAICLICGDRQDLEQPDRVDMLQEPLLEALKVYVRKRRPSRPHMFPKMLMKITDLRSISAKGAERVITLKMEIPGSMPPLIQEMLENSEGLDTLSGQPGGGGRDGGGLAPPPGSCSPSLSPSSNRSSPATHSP
Method in brief: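 Reporter transcripts, measured by RT-PCR with fluorescent labeling and capillary electrophoresis after 24 h dosing, reflect activity of an exogenous human RARa–GAL4 fusion in transiently transfected HepG2. Fitted for increase relative to DMSO.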

[4] = molecular target: Peroxisome proliferator-activated receptor gamma (Homo sapiens) (UniProt P37231); assay: ATG_PPARg_TRANS: Attagene TRANS-FACTORIAL HepG2 Assay for human Peroxisome Proliferator-activated Receptor-gamma (PPARg) (AID 2283007)
Sequence of Peroxisome proliferator-activated receptor gamma (Homo sapiens) (P37231 whole entry, looked up, the tested form may be a part): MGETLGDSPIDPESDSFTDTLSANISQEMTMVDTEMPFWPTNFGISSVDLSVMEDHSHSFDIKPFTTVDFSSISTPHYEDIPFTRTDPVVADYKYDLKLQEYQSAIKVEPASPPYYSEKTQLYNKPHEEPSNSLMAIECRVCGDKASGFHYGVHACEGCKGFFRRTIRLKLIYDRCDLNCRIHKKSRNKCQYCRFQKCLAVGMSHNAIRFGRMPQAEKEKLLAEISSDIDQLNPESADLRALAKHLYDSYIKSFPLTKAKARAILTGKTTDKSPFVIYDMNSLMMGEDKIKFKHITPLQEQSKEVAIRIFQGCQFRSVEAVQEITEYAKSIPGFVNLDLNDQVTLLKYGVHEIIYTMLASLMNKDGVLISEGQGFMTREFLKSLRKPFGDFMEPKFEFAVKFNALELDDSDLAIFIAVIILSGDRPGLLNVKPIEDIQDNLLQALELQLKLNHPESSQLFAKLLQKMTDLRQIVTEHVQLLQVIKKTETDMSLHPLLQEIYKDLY
Method in brief: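 HepG2 cells transiently transfected with multiplexed GAL4-UAS reporter units and exogenous chimeric NR-Gal4 proteins; reporter mRNA quantified after 24 h compound exposure by RT-PCR, fluorescent labelling, HpaI digestion and capillary electrophoresis; gain-of-signal fitted versus DMSO baseline.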

[5] = molecular target: Nuclear receptor subfamily 1 group I member 2 (Homo sapiens) (UniProt O75469); assay: ATG_PXR_TRANS: Attagene TRANS-FACTORIAL HepG2 Assay for human Pregnane X Receptor (PXR) (AID 2283008)
Sequence of Nuclear receptor subfamily 1 group I member 2 (Homo sapiens) (O75469 whole entry, looked up, the tested form may be a part): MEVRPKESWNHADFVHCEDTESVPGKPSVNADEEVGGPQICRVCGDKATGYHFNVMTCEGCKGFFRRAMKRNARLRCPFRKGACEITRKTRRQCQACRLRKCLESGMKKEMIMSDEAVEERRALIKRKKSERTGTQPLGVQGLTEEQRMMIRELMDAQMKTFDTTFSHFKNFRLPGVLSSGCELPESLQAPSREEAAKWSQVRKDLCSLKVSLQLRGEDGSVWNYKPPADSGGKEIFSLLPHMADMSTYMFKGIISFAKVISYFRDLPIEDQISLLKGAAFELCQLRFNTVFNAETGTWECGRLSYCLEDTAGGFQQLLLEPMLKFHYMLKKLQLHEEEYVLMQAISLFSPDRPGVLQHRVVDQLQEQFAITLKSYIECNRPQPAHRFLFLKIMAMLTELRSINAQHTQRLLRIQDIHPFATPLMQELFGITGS
Method in brief: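 HepG2 cells transiently transfected with multiple reporter units, here a PXR-GAL4 chimera driving a GAL4-UAS reporter; 24 h compound exposure. Reporter mRNA measured by RT-PCR, FAM labelling and capillary electrophoresis; gain of signal fitted against DMSO baseline.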

[6] = molecular target: human RAR-related Orphan Receptor beta (RORb), RORB (gene 6096) (UniProt Q92753); assay: ATG_RORb_TRANS: Attagene TRANS-FACTORIAL HepG2 Assay for human RAR-related Orphan Receptor beta (RORb) (AID 2283010)
Sequence of human RAR-related Orphan Receptor beta (RORb), RORB (gene 6096) (Q92753 whole entry, looked up, the tested form may be a part): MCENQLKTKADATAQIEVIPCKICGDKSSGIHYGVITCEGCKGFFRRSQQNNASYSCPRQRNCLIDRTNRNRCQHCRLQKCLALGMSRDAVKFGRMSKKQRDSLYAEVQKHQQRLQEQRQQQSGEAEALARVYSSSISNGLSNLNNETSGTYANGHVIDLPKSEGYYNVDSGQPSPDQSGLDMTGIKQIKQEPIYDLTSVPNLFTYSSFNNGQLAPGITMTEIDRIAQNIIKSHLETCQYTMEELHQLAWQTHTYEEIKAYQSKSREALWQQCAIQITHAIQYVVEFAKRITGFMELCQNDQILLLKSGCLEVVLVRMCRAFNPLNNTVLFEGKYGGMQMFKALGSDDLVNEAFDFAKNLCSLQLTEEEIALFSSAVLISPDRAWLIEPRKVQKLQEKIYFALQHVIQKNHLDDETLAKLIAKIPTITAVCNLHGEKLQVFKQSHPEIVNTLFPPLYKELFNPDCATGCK
Method in brief: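 HepG2 cells transiently transfected with GAL4-UAS reporter units expressing chimeric NR-Gal4 protein; reporter mRNA measured 24 h after dosing by RT-PCR, 6-FAM labelling and capillary electrophoresis. Gain-of-signal fitted relative to DMSO baseline.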

[7] = molecular target: human Peroxisome Proliferator-activated Receptor delta (PPARd), PPARD (gene 5467) (UniProt Q03181); assay: ATG_PPARd_TRANS: Attagene TRANS-FACTORIAL HepG2 Assay for human Peroxisome Proliferator-activated Receptor delta (PPARd) (AID 2283002)
Sequence of human Peroxisome Proliferator-activated Receptor delta (PPARd), PPARD (gene 5467) (Q03181 whole entry, looked up, the tested form may be a part): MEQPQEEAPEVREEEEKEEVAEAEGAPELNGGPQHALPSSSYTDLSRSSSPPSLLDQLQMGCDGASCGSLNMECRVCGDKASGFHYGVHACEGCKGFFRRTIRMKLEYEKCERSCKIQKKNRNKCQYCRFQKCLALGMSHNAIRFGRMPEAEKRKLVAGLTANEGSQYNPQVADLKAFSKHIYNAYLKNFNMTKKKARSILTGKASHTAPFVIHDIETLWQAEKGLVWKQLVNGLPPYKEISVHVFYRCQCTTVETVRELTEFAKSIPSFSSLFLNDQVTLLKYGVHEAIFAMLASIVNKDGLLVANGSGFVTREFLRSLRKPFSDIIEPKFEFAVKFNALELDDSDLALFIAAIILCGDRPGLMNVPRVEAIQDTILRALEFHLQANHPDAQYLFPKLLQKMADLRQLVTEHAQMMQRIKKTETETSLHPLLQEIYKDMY
Method in brief: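 Transient HepG2 transfection (multiple GAL4-UAS RTUs, chimeric receptor-Gal4); 24 h dosing; total RNA → oligo(dT) RT → PCR → 6-FAM primer extension → HpaI cut → CE. Positive direction vs DMSO.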

[8] = molecular target: human Retinoic Acid Receptor gamma (RARg), RARG (gene 5916) (UniProt P13631); assay: ATG_RARg_TRANS: Attagene TRANS-FACTORIAL HepG2 Assay for human Retinoic Acid Receptor gamma (RARg) (AID 2283009)
Sequence of human Retinoic Acid Receptor gamma (RARg), RARG (gene 5916) (P13631 whole entry, looked up, the tested form may be a part): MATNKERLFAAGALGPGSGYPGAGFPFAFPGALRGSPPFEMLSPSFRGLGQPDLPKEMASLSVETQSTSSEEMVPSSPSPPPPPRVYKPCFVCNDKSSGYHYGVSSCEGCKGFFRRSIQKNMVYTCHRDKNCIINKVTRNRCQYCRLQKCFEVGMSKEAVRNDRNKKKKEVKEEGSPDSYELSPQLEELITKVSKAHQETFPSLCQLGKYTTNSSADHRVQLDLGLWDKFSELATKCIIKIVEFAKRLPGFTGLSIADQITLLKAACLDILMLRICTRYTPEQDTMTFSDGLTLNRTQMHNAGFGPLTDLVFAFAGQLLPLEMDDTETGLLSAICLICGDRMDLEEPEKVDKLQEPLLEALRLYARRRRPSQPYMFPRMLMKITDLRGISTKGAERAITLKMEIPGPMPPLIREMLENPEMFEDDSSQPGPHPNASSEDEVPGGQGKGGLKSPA
Method in brief: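 HepG2 transiently transfected with GAL4-UAS reporter units and chimeric NR-Gal4 constructs; 24 h compound exposure. Reporter mRNA quantified by RT-PCR, FAM labeling, HpaI digestion and capillary electrophoresis; gain-of-signal versus DMSO.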

[9] = read-out: Intercellular Adhesion Molecule 1 (ICAM1), ICAM1 (gene 3383); assay: BSK_3C_ICAM1: BioMAP Diversity Plus: 3C Assay for Intercellular Adhesion Molecule 1 (ICAM1) Biomarker Activity (AID 2283003; active = hit-call score of the fitted dose curve at least 0.9, where 1 is the maximum; inactive = score below 0.9); settings: primary human endothelial cells (HUVEC); actives raise or lower the signal
Method in brief: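 HUVEC primary cells stimulated under 3C conditions; ICAM1 measured by ELISA 24 h after compound dosing. Curves fitted bidirectionally against the DMSO baseline. Overt cytotoxicity checked by SRB staining of parallel cultures.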

[10] = BSK_3C_Proliferation: Cell Proliferation Assessment in the BioMAP Diversity Plus: 3C Assay (AID 2283006; active = hit-call score of the fitted dose curve at least 0.9, where 1 is the maximum; inactive = score below 0.9;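 for AC50: potency may reflect either rise or fall in cell number versus DMSO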); settings: primary human endothelial cells (HUVEC)
Method in brief: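 Subconfluent HUVEC (3C system) cultured with chemical; relative cell number read at 48 h by sulforhodamine B total-protein staining (0.1% SRB after 10% TCA fixation, 560 nm). Bidirectional fit relative to DMSO.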

Measured: AC50

CC(=O)O[C@H]1C[C@@H]2CC[C@@]1(C)C2(C)C
inactive: [1] | [2] | [3] | [4] | [5]

CC1=NN(c2ccc(S(=O)(=O)O)cc2)C(=O)C1
inactive: [1] | [2] | [3] | [5] | [6]

O=C(O)c1cc(C(=O)O)cc([N+](=O)[O-])c1
inactive: [2]

COC(=O)c1cccnc1
inactive: [2]

C=CC(C)C#N (centres undefined)
inactive: [7] | [2] | [3] | [4] | [5] | [8]

C#CC(C)(O)CC(C)C (centres undefined)
inactive: [1] | [4] | [5] | [8] | [6]

CN(C)c1cccc(O)c1
active: [5] 5.57 µM
inactive: [1] | [4] | [6]

COCCOCCOCCO
inactive: [1] | [6]

NC1CCCCC1N (centres undefined)
inactive: [7] | [3]

OCC(O)c1ccccc1 (centres undefined)
inactive: [1] | [6]

CC(=O)CC(=O)Nc1ccc(C)cc1C
inactive: [1] | [5]

CCCCC1CCC(O)CC1 (centres undefined)
inactive: [7] | [2] | [3] | [4] | [5]

C=C(C)CNCC
active: [5] 54.6 µM
inactive: [1] | [8]

CCCN(CCC)S(=O)(=O)c1ccc(C(=O)O)cc1
inactive: [1] | [4] | [6]

CC(=O)c1c(C)c([N+](=O)[O-])c(C(C)(C)C)c([N+](=O)[O-])c1C
active: [5] 1.84 µM
inactive: [7] | [9] | [2] | [3] | [10] | [4]

CC(C)C[C@H](NC(=O)OCC1c2ccccc2-c2ccccc21)C(=O)O
inactive: [6]
active: [1] 40 µM | [4] 23.1 µM | [5] 12.5 µM

CN1C(=O)c2ccccc2C1=O
inactive: [1] | [8]

CCOc1ccc(N=Nc2ccc(C=Cc3ccc(N=Nc4ccc(OCC)cc4)cc3S(=O)(=O)O)c(S(=O)(=O)O)c2)cc1
inactive: [7] | [2] | [4] | [5]

CCC(=O)OCCOc1ccccc1
inactive: [1] | [6]

COc1ccc(CCC(C)=O)cc1
inactive: [1] | [4] | [6]

Cc1ccc(C)o1
inactive: [7]

Clc1cc(Cl)c(-c2c(Cl)c(Cl)cc(Cl)c2Cl)cc1Cl
active: [10] 16.7 µM | [5] 4.6 µM
inactive: [7] | [9] | [4] | [6]

O=C(CS)OCCOC(=O)CS
inactive: [1] | [4] | [6]

CC(=O)C(C)O (centres undefined)
inactive: [1] | [6]

CCC(C)=O
inactive: [1] | [8]

CCOC(=O)CC(C)O (centres undefined)
inactive: [1] | [4] | [8]

CCN(CCC#N)c1ccc(N=Nc2ccc([N+](=O)[O-])cc2)cc1
inactive: [1] | [4] | [5] | [6]

ON=C1CCCCC1
inactive: [1] | [6]

CCCCCCCC(=O)OCCCCCC
inactive: [7] | [2] | [3] | [4] | [5] | [8]

CCN(CC)C(=O)N(CC)CC
inactive: [7] | [9] | [2] | [3] | [10] | [5] | [8]

ClC(c1ccccc1)(c1ccccc1)c1ccccc1
inactive: [7] | [2] | [8]

CC(C)(N=C=O)c1cccc(C(C)(C)N=C=O)c1
active: [5] 11.3 µM
inactive: [7] | [9] | [10] | [6]

COCCc1ccc(OCC(O)CNC(C)C)cc1 (centres undefined)
inactive: [7] | [3] | [4] | [5]

[Cl][Au]([Cl])[Cl]
inactive: [7]

C=C(C#N)C(=O)OCC
inactive: [1] | [4] | [5] | [6]

O=C(O)CCCCCCCCCCCC(=O)O
inactive: [1] | [4] | [5] | [6]

CC1CCC(C(C)C)C(O)C1 (centres undefined)
inactive: [7] | [2] | [3] | [4] | [5] | [8]

CC(=O)O[C@@H]1CC2CCC1(C)C2(C)C (some centres undefined)
inactive: [1] | [4] | [8] | [6]

CCOC(=O)CN
inactive: [7] | [2] | [4] | [6]

CC1=C(Br)C(=O)C(Br)=C/C1=C(/c1ccccc1S(=O)(=O)O)c1cc(Br)c(O)c(Br)c1C
inactive: [7] | [2] | [4] | [8] | [6]

CC/C=C\CCOC(=O)CC
inactive: [1] | [5]

CC1(C)C2=CCCC(C)(C)[C@]23CC[C@H]1C3
inactive: [7] | [9] | [2] | [4] | [6]
active: [10] 31.7 µM | [5] 1.31 µM

CS(=O)(=O)c1ccc(C2=C(c3ccccc3)C(=O)OC2)cc1
inactive: [9] | [2] | [10] | [4] | [5]

COc1ccc(N=Nc2cc(C)c(N=Nc3ccc(S(=O)(=O)O)cc3)cc2OC)cc1
active: [4] 25.4 µM
inactive: [7] | [6]

CCCOC(=O)c1c(Cl)c(Cl)c(Cl)c(Cl)c1C(=O)OCCC
active: [4] 5.66 µM | [5] 4.24 µM
inactive: [7]

CS(=O)(=O)OCCCCOS(C)(=O)=O
inactive: [9] | [3] | [10] | [4] | [6]

CCCCOCC
inactive: [7] | [3] | [4] | [6]

Cc1ccc2c(c1)C(=O)OC2=O
inactive: [7] | [3] | [4] | [5] | [6]

CCCC(O)C(O)CO (centres undefined)
inactive: [7] | [5] | [6]

Oc1ccc2cc(SSc3ccc4cc(O)ccc4c3)ccc2c1
active: [4] 5.56 µM
inactive: [7] | [5]
